The list is not random: actives were taken first. Their share in the collection is about 19%.
HT1080 IDH1KD tx: qHTS for induction of synthetic lethality in tumor cells producing 2HG: qHTS for the HT-1080-IDH1KD cell line. HT-1080 IDH1 knockdown viability, ATP luminescence, 48 h. Potency, µM (top dose mostly 46.1 µM), for inactives: top-dose activity, negative = toxicity, hits mostly cytotoxic. 2% of 360,000 active. AID 686971, 2013;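 also: potency is read from the fitted curve at half-maximal effect; 0% = DMSO wells and -100% = cell-free medium wells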
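CellTiter-Glo luminescence after 48 h compound exposure at 37 degrees C of IDH1-knockdown HT-1080 cells in 5% FBS RPMI. %Activity scaled between DMSO wells and cell-free media wells, with curves fitted and assigned curve classes.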
IL-1B inflam inh: qHTS for Inhibitors of Inflammasome Signaling: IL-1-beta AlphaLISA Primary Screen. THP-1 LPS/ATP IL-1B secretion, AlphaLISA, 16 h; active compounds read low. activity change, % at 57.5 µM. 4.7% of 360,000 active; in the data active = activity change below about -50%; inconclusive = mostly about -30% to -49%
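Secreted IL-1B measured by AlphaLISA bead assay after 16 h compound exposure of THP-1 cells; compounds (final up to 57.5 uM) added 1 h before LPS (250 ng/mL) and ATP (1.25 mM) stimulation; lower signal means less secretion.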
TDP1 cell CPT: qHTS for Inhibitors of human tyrosyl-DNA phosphodiesterase 1 (TDP1): qHTS in cells in presence of CPT | chicken DT40 Tdp1-/-;hTDP1 cells + 20 nM CPT, ATP luminescence, 48 h | Potency, µM (series often up to 46.2 µM), inactives show top-dose activity change, negative = growth inhibition, most hits filed as inhibitors | 12% of 420,000 active | AID 686979, 2013; also: potency is read from the fitted curve at half-maximal effect; nearly all actives have a fitted effect of over 55% in size
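Chicken DT40 Tdp1-/- cells stably complemented with human TDP1 were seeded at 400 cells/well in medium containing 20 nM camptothecin, exposed to pin-transferred compounds, and grown at 37 °C for at least 48 hr. Viability was read as ATP luminescence.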
HT1080NT lethal: qHTS for induction of synthetic lethality in tumor cells producing 2HG: qHTS for the HT-1080-NT fibrosarcoma cell line; AID 686970, 2013; 1.6% of 360,000 active; Potency, µM (highest dose often 46.1 µM), for the others: at the top dose activity, negative = less viability, usual class: cytotoxic; HT-1080-NT fibrosarcoma viability, CellTiter-Glo ATP luminescence, 48 h;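 also: NT is the 2HG producing partner of a matched IDH1 knockdown line; potency is read from the fitted curve at half-maximal effect; 0% = DMSO-treated cells and -100% = media-only wells without cells; nearly all actives have a fitted effect of over 55% in size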
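Viability of the 2HG-overproducing fibrosarcoma line after 48 hours of compound exposure at 37 degrees C was determined by luminescence with CellTiter-Glo, and concentration-effect curves were then fitted and categorized.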
DT40 TDP1 no CPT: qHTS for Inhibitors of human tyrosyl-DNA phosphodiesterase 1 (TDP1): qHTS in cells in absence of CPT | DT40 Tdp1-/- hTDP1 cells, no CPT, ATP luminescence, 48 h | Potency, µM (series often up to 46.2 µM), inactives show at the highest dose activity change, negative = growth inhibition, hits mostly inhibitors | 15% of 420,000 active; also: potency is read from the fitted curve at half-maximal effect; nearly all actives have a fitted effect of over 55% in size
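Cells were dispensed at 400 per well, compounds added by pin tool, plates incubated ≥48 hr at 37 °C, then CellTiter-Glo added for 30 min at room temperature before luminescence reading. Line: DT40 Tdp1-/- complemented with hTDP1; camptothecin omitted.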
Numbers without * were called inactive; ? = inconclusive; . = no result shown; ! = not active in a repeat. Unless noted, calls follow the shape of the dose curve; as a rule, active = well fitted curve in the direction sought with a large enough effect; inconclusive = small, poorly fitted or top-dose-only effect, or another doubt; inactive = no such curve, though single readings can be large; an effect the other way counts as inactive or inconclusive. Unless noted, % is scaled to controls: 0 for no effect and ±100 for the full control effect.

SMILES | HT1080 IDH1KD tx | IL-1B inflam inh | TDP1 cell CPT | HT1080NT lethal | DT40 TDP1 no CPT
COc1cccc2sc3ccc(NCc4ccc5c(c4)OCO5)cc3c(=O)c12 | 0% | -1 | ? | -6% | ?
CC1CCN(CCc2nc3cc(NC(=O)Nc4ccccc4)ccc3n2C)CC1 | 14% | -2 | 21µM* | 0% | ?
COc1ccccc1N1CCN(/N=C/c2cccc(OC)c2O)CC1 | 7% | 0 | -17% | 5% | ?
CC(C)(C)CC(=O)N1CCN(Cc2ccc3c(c2)OCO3)CC1 | 9% | -7 | -5% | 4% | -19%
COc1ccc2c(c1)OC[C@H]1[C@@H]2N2C(=O)[C@@H](C)NC(=O)[C@@]2(C)[C@H]1c1ccccc1 | 1% | 17 | 8% | 4% | -16%
Cc1cc(/C=N\NC(=O)c2cccs2)c(C)n1-c1ccc2ncccc2c1 | -30% | -17 | 13µM* | -24% | 10µM*
CC(C)c1ccc(C2C3=C(COC3=O)Nc3cc4c(cc32)OCO4)cc1 (stereo not given) | 1.6µM* | 14 | 0.65µM* | 1.5µM* | 0.92µM*
Nc1nc(N)c2nc(-c3ccccc3)c(N)nc2n1 | 2.9µM* | 41 | 15µM* | 2.3µM* | 2.1µM*
CCCN(CC(=O)c1cc(C)n(C)c1C)S(=O)(=O)c1cccc(C(F)(F)F)c1 | -7% | -3 | 23µM* | -16% | ?
Cc1nc(-c2ccncc2)sc1C(=O)Nc1ccc(Br)cc1 | -1% | -10 | 5% | 5% | -15%
CCCOc1ccc(N2C(=O)CC(SC(=NC)Nc3ccc(F)cc3)C2=O)cc1 (stereo not given) | -23% | 21 | -20% | -12% | ?
Cc1ccc(C)c2[nH]c(=O)c(CN(CCN3CCCC3)C(=O)Nc3ccc(F)cc3)cc12 | ? | ? | ? | 16µM* | 15µM*
COc1ccccc1C1=NOC(C)(c2nnc(-c3cccc(Cl)c3)o2)C1 (stereo not given) | 1% | 1 | ? | 18% | ?
N/C(=N\OC(=O)c1ccccc1)C(C(=O)NOC(=O)c1ccccc1)C1CCCCC1 (stereo not given) | ? | ? | 26µM* | ? | 18µM*
CCN(CC)S(=O)(=O)c1ccc(NS(=O)(=O)CC23CCC(CC2=O)C3(C)C)cc1 (stereo not given) | -3% | 18 | ? | -4% | ?
COc1cc(OC)cc(N(C(=O)c2ccco2)C(C(=O)NC2CCCC2)c2ccc(N(C)C)cc2)c1 (stereo not given) | -2% | -3 | ? | -13% | ?
CCc1ccc(C(=O)OCC(=O)N(CCOC)c2c(N)n(Cc3ccccc3)c(=O)[nH]c2=O)cc1 | 7% | 6 | -9% | 1% | 3%
Cn1cc(C(=O)N2CCN(c3cccc(Cl)c3)CC2)c(=O)c2cc(S(=O)(=O)N3CCCC3)ccc21 | . | . | -20% | . | -22%
CN(C)S(=O)(=O)N1CCC(Oc2ccc(C(=O)N3C[C@@H]4CCC[C@H]3C4)cc2)CC1 | -1% | 13 | 16µM* | 1% | ?
CC1CCCN(C(=O)C2(NC(=O)Nc3cccc(F)c3)CCCCC2)C1 (stereo not given) | 4% | -5 | 0% | 16% | -9%
COc1ccc(S(=O)(=O)c2nnn(-c3cccc(Cl)c3)c2N)cc1 | -4% | 16 | 12µM* | -8% | 21µM*!
O=C(Nc1ccc(F)c(Cl)c1)C1Cc2c(-c3ccco3)ccnc2O1 (stereo not given) | -19% | 0 | 23µM* | -18% | 15µM*
O=Cc1ccc2ccc3cccnc3c2n1 | ? | ? | 5.2µM* | ? | 3.3µM*
CCN(Cc1cccs1)C(=O)CN1C(=O)NC(c2ccccc2)(c2ccccc2)C1=O | 3% | -14 | ? | -10% | ?
COc1ccc(OC)c(C(=O)N2CCC(CCC(=O)NC3CC3)CC2)c1 | 3% | 10 | -14% | 1% | 16%
SMILES | HT1080 IDH1KD tx | IL-1B inflam inh | TDP1 cell CPT | HT1080NT lethal | DT40 TDP1 no CPT
COc1cc(/C=C/c2ccnc3ccccc23)cc(OC)c1OC | . | . | 11µM* | . | 11µM*
COC(=O)c1ccc(Nc2ccc3nonc3c2[N+](=O)[O-])cc1 | -8% | -13 | 9% | -2% | 1%
CC(=O)c1cc2c(cc1N/C(=N/S(=O)(=O)c1ccc(C)cc1)c1ccc(Cl)cc1)OCO2 | 16% | 27 | ? | 15% | -1%
CCOC(=O)Nc1ccc2c(c1)N(C(=O)CCN(C)C)c1ccccc1S2 | 6% | ? | -11% | 6% | -19%
CC#CC[N+](C)(C)CCCCCCCCCCCC | 23µM* | 0 | 0.58µM* | 23µM* | 0.46µM*
CCn1c(/C=C/Nc2ccccc2)[n+](CC)c2ccc(Cl)cc21 | -18% | -3 | 23µM* | 0% | 21µM*
CCN(Cc1ccccc1)S(=O)(=O)c1ccc(C(=O)N(CCCN(C)C)c2nc3cc(OC)ccc3s2)cc1 | ? | -100* | ? | ? | 23µM*
COc1ccc(NS(=O)(=O)c2cccc(C(=O)NC3CCC(O)CC3)c2)cc1 (stereo not given) | 5% | 29 | ? | 3% | ?
O=C(CSc1ccc(S(=O)(=O)N2CCCCC2)cn1)Nc1ccccc1Br | -9% | 23 | ? | -8% | ?
COc1ccc(NC(=O)CSc2nnc3ccc(-c4ccccn4)nn23)cc1OC | 1% | 4 | ? | 5% | -10%
C[C@H](CO)N1C[C@H](C)[C@@H](CN(C)C(=O)Nc2ccc(C(F)(F)F)cc2)Oc2ccc(NS(=O)(=O)c3ccccc3)cc2C1=O | -24% | -12 | 3.7µM* | -14% | ?

Compound activity from PubChem.
